We go through eight compounds from PubChem BioAssay (NCI).

Some test systems named below: HCT-15 colon; HT29 colon; SNB-75 CNS; SNB-19 CNS; U251 CNS; PC-3 prostate; SK-MEL-5 melanoma; UACC-62 melanoma; LOX IMVI melanoma; SK-MEL-28 melanoma; SK-MEL-2 melanoma; EKVX NSCLC; SN12C renal; TK-10 renal; ACHN renal; CAKI-1 renal; CCRF-CEM leukemia; MOLT-4 leukemia; UO-31 renal; A498 renal.
What all share (experiment): NCI-60 one-dose screen, 48 h (100 = growth as untreated, 0 = no growth, -100 = all killed)
Conditions in all cases: 10 µM unless noted

Structures are written as SMILES. Compounds without any hit were thinned out: in the full panel of roughly 83,000, 20% have a hit.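 Activity criterion: percent growth below 10, measured after cells in 96-well plates were exposed to a single compound concentration for 48 hours.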 Values without a mark were called inactive. Activity calls are given as the source filed them.

As to `COc1ccc(C(=O)Nc2cccc(C3CCc4c(cc(OC)c(OC)c4OC)O3)c2)cc1` (centres undefined), the growth with HCT-15 colon is 30.2%; in the assay on HT29 colon, 17.6%; in the assay with SNB-75 CNS, 26.3%; in the assay with SNB-19 CNS, 53.3%; in the assay on U251 CNS it was 36.4%; in the assay on PC-3 prostate, 49.3%. Moreover, the growth in the assay on SK-MEL-5 melanoma was 60.2%; in the assay on UACC-62 melanoma, 38.7%; in the assay with LOX IMVI melanoma it was 50.3%; in the assay with SK-MEL-28 melanoma it was 61.4%; with SK-MEL-2 melanoma, 37.9%; with EKVX NSCLC, 54.7%. Also, the growth is 69.6% in the assay with SN12C renal; 80.8% with TK-10 renal; 68.9% in the assay with ACHN renal; 54.3% in the assay on CAKI-1 renal; 36.5% in the assay on CCRF-CEM leukemia; 22.5% in the assay with MOLT-4 leukemia.

Consider `CCOc1cccc(-c2nc(N)nc(Nc3ccccc3SSc3ccccc3Nc3nc(N)nc(-c4cccc(OCC)c4)n3)n2)c1`, for which the growth in the assay on HCT-15 colon was 18.5%; with HT29 colon, 110%; with SNB-75 CNS, 90.5%; in the assay on SNB-19 CNS, 55.1%; in the assay on U251 CNS, 8.24% (active); with PC-3 prostate, 29.5%. The growth in the assay on SK-MEL-5 melanoma was 88%; in the assay on UACC-62 melanoma, 66.2%; in the assay with LOX IMVI melanoma it was 4.82% (active); in the assay with SK-MEL-28 melanoma it was 93.6%; in the assay with SK-MEL-2 melanoma, 98.1%; with EKVX NSCLC, 60.5%. The growth in the assay with SN12C renal is 32.9%; with TK-10 renal, 102%; in the assay with ACHN renal, 59.5%; in the assay with CAKI-1 renal, 8.02% (active); in the assay on CCRF-CEM leukemia it was 46.5%; in the assay on MOLT-4 leukemia, 56.7%.

Take `NC(=NCCCOc1ccc(F)cc1)Nc1ccc(Cl)cc1`: the growth with HCT-15 colon was 69.4%; in the assay on HT29 colon, 13.8%; with SNB-75 CNS, 80.9%; in the assay on SNB-19 CNS it was 55.2%; in the assay on U251 CNS, 76.7%; with PC-3 prostate, 50.2%. In addition, the growth in the assay with SK-MEL-5 melanoma was 4.33% (active); in the assay with UACC-62 melanoma, 56.8%; in the assay with LOX IMVI melanoma it was 83.9%; in the assay with SK-MEL-28 melanoma it was 88.3%; in the assay on SK-MEL-2 melanoma, 84.6%; with EKVX NSCLC, 52.8%. In addition, the growth with SN12C renal is 65.1%; in the assay with TK-10 renal, 64%; in the assay with ACHN renal, 18.3%; with CAKI-1 renal it was 39%; in the assay with CCRF-CEM leukemia it was 49.7%; in the assay with MOLT-4 leukemia, 23.5%.

In the case of `COc1ccc(N2CCN(c3ccc(NC4=C(Cl)C(=O)c5ncccc5C4=O)cc3)CC2)cc1`, the growth in the assay on HCT-15 colon is 40.9%; in the assay on HT29 colon it was 49.9%; with SNB-75 CNS it was 52.8%; in the assay with SNB-19 CNS, 29.4%; in the assay with U251 CNS, 26.7%; in the assay on PC-3 prostate, 53%. Also, the growth with SK-MEL-5 melanoma was 50.5%; in the assay on UACC-62 melanoma, 34.1%; in the assay on LOX IMVI melanoma it was 35.3%; with SK-MEL-28 melanoma, 71%; in the assay with SK-MEL-2 melanoma, 71.8%; in the assay with EKVX NSCLC it was 78.8%. For the same compound, the growth in the assay on SN12C renal is 45.5%; with UO-31 renal, 46.2%; in the assay with ACHN renal it was 67.3%; in the assay with CAKI-1 renal, 61.1%; in the assay on CCRF-CEM leukemia, 24.6%; with MOLT-4 leukemia, 53.3%.

As to `COc1cc2nc(-c3ccc(C(F)(F)F)cc3)cc(OCCN3CCCCC3)c2cc1OC`, the growth with HCT-15 colon is 43.7%; with HT29 colon, 46.4%; with SNB-75 CNS it was 54.4%; in the assay on SNB-19 CNS, 91.1%; in the assay with U251 CNS, 72.3%; with PC-3 prostate it was 61.3%. For the same compound, the growth in the assay on SK-MEL-5 melanoma was 70.4%; with UACC-62 melanoma it was 89.7%; with LOX IMVI melanoma it was -15.5% (active); in the assay with SK-MEL-28 melanoma it was 70.2%; in the assay with SK-MEL-2 melanoma it was 105%; in the assay with EKVX NSCLC it was 62.4%. Also, the growth was 63.6% with SN12C renal; 93.9% in the assay with TK-10 renal; 81.4% with ACHN renal; 45.2% with CAKI-1 renal; 78.8% with CCRF-CEM leukemia; 65.3% in the assay on MOLT-4 leukemia.

Turning to `COc1cc(NCCCCCNC(C)(C)C)c2ncccc2c1`, the growth is 91.2% in the assay on HCT-15 colon; 85.9% with HT29 colon; 53.2% in the assay on SNB-75 CNS; 91.7% in the assay with SNB-19 CNS; 100% with U251 CNS; 76.4% with PC-3 prostate. Besides, the growth in the assay on SK-MEL-5 melanoma is 100%; with UACC-62 melanoma, 89.6%; in the assay with LOX IMVI melanoma it was 93.7%; in the assay with SK-MEL-28 melanoma, 107%; with SK-MEL-2 melanoma it was 113%; in the assay on EKVX NSCLC, 95.9%. Also, the growth is 86.7% in the assay with SN12C renal; 75.8% with UO-31 renal; 104% in the assay on ACHN renal; 103% with A498 renal; 51.8% in the assay with CCRF-CEM leukemia; 105% in the assay with MOLT-4 leukemia.

For the compound `CNC(=O)c1cncc(Cn2nc(C)c(NC(=O)c3ccc(COc4ccc(C(F)(F)F)cc4C)cc3)c2C)c1`, the growth was 74.7% with HCT-15 colon; 56.5% in the assay with HT29 colon; 77.7% in the assay with SNB-75 CNS; 56.6% in the assay on SNB-19 CNS; 63.7% in the assay with U251 CNS; 53.9% with PC-3 prostate. In addition, the growth was 7.09% (active) in the assay with SK-MEL-5 melanoma; 64.7% in the assay with UACC-62 melanoma; 64.3% in the assay with LOX IMVI melanoma; 81.6% with SK-MEL-28 melanoma; 48.8% in the assay on SK-MEL-2 melanoma; 46.5% in the assay with EKVX NSCLC. Further, the growth is 69.1% in the assay on SN12C renal; 61.9% in the assay with TK-10 renal; 62% in the assay with ACHN renal; 60% with CAKI-1 renal; 69% in the assay with CCRF-CEM leukemia; 41.7% in the assay on MOLT-4 leukemia.

Regarding `O=S(=O)(NCCNc1nccc(-c2c(-c3cccc(O)c3)nc3occn23)n1)c1ccccc1`, the growth in the assay with HCT-15 colon is 103%; with HT29 colon, 38.1%; in the assay with SNB-75 CNS, 87.8%; in the assay with SNB-19 CNS, 94.8%; in the assay on U251 CNS it was 95.4%; in the assay on PC-3 prostate, 85.3%. Also, the growth in the assay with SK-MEL-5 melanoma is 33.7%; in the assay on UACC-62 melanoma, 8.22% (active); in the assay with LOX IMVI melanoma, 53.7%; in the assay on SK-MEL-28 melanoma it was 34.1%; in the assay on SK-MEL-2 melanoma it was 61.3%; in the assay with EKVX NSCLC it was 109%. Besides, the growth in the assay on SN12C renal is 72.7%; in the assay with TK-10 renal it was 130%; in the assay with ACHN renal, 82.1%; with CAKI-1 renal, 78.3%; in the assay with CCRF-CEM leukemia it was 80.9%; in the assay on MOLT-4 leukemia, 94.2%.
